p53ts 39C kill = qHTS Screen for Compounds that Selectively Target Cancer Cells with p53 Mutations: Cytotoxicity of p53ts Cells at the Nonpermissive Temperature | 130,000 compounds, 1.5% hits | H1299-p53A138V viability at 39C, ATP luminescence, 24 h | Potency, µM (highest dose often 46.1 µM), for inactives: top-dose activity change, negative = cell killing, actives largely listed as cytotoxic; also: potency is read from the fitted curve at half-maximal effect; % is scaled to controls: 0 for no effect and ±100 for the full control effect; nearly all actives have a fitted effect of over 55% in size
Ub-GFP proteasome = Ubiquitin-GFP Assay. Ubiquitin-GFP reporter cells, proteasome inhibition, GFP fluorescence; response scale: untreated = 0%, 10 µM MG-132 = 100%. Potency, µM (series often up to 45.9 µM), without a hit: top-dose activation (GFP accumulation), usual class: activators. 67,000 tested, under 10 active; active = well fitted activation curve with a large enough effect, not every such curve was filed as active; inconclusive = small, poorly fitted or top-dose-only effect, or another doubt; inactive = no such curve, though single readings can be large or run the other way; also: potency is read from the fitted curve at half-maximal effect
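U2OS Ub(G76V)-GFP reporter; O/N plating, 0.5% FBS; cpd 46 uM–2.9 nM, 4 h, 37 °C; GFP+ cell count, 488/515 nm; norm. to basal vs 10 uM MG-132; CRC fit.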
p53ts 32C kill = qHTS Screen for Compounds that Selectively Target Cancer Cells with p53 Mutations: Cytotoxicity of p53ts Cells at the Permissive Temperature | 130,000 compounds, 0.93% hits | Potency, µM (highest dose often 46.1 µM), without a hit: at the top dose activity change, negative = cytotoxicity, most hits filed as cytotoxic | H1299-p53A138V at 32C, ATP luminescence viability, 24 h;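 also: potency is read from the fitted curve at half-maximal effect; 0% = DMSO and -100% = full killing by reference compound; nearly all actives have a fitted effect of over 55% in size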
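H1299-p53 A138V cells (temperature-sensitive p53) exposed 24 h to up to 46 uM compound at 32C, where p53 is wild-type in conformation. Viability read as ATP luminescence and normalised to DMSO and 100 uM tamoxifen. AC50 fitted with the Hill equation.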
HBB splicing = qHTS Assay for Modulators of Hemoglobin Beta Chain Splicing; HBB splicing reporter cell assay, activation; EGFP reporter with mutant IVS2-654 intron; response scale: normalised to 500 nM splice-correcting PNA; Potency, µM (titrated, usually from 46.1 µM), without a hit: at the highest dose activation, hits mostly activators; 65,000 compounds, 0.06% hits; also: potency is read from the fitted curve at half-maximal effect; 0% is about no effect
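HeLa cells stably expressing EGFP interrupted by mutant beta-globin intron 2 (IVS2-654), 500/well in 2% FCS. Treated with compound for 2 days at 37C. Splicing correction scored as total well GFP intensity (488 nm excitation, 500-520 nm emission); 500 nM antisense PNA served as control.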
Peg3 imprint = qHTS Assay for Compounds that Induce Erasure of Genomic Imprints. mouse ES Peg3-LacZ reporter, beta-gal luminescence, 40 h. Potency, µM (top dose mostly 60.7 µM), for inactives: at the highest dose activity change, positive = activation, usual class: activators. 110,000 compounds, 0.02% hits; also: potency is read from the fitted curve at half-maximal effect
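Each well holds 300 Peg3LacZ-Neo (maternal) female ES cells incubated 40 h at 37C, 5% CO2. LacZ is measured by BetaGlo luminescence, with AC50 and maximum efficacy derived from dose-response curves.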
GFP derepression = qHTS Assay for Epigenetic Modulators; 68,000 compounds, 0.09% hits; Potency, µM (titrated, usually from 46.1 µM), for inactives: top-dose GFP derepression (activation); AID 597, 2007; mouse C127i GFP locus derepression, cytometry, 30 h; also: % of control where 0% means no effect
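Derepression screen: silenced CMV-GFP reporter in murine C127i cells, 30 h compound incubation at 37 C, washed cells imaged by laser-scanning cytometer to enumerate GFP-expressing objects of 20 to 120 um.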
An asterisk follows results filed as active; ? = inconclusive; / = no result shown; ! = a repeat was not active; [ ] = another dose, or the depositor's remark. A selection: hits, their analogues and other compounds. The true share with any hit is near 1.6%. Unless noted, calls follow the shape of the dose curve; as a rule, active = well fitted curve in the direction sought with a large enough effect; inconclusive = small, poorly fitted or top-dose-only effect, or another doubt; inactive = no such curve, though single readings can be large; an effect the other way counts as inactive or inconclusive.

SMILES	p53ts 39C kill	Ub-GFP proteasome	p53ts 32C kill	HBB splicing	Peg3 imprint	GFP derepression
COc1ccc(/C=C2\SC(=N)N(c3nccs3)C2=O)cc1OC	14µM*	/	?	/	/	/
CCOc1ccc(CCNC(=O)CCCn2c(=O)c3cccn3c3cccnc32)cc1	-9%	/	3%	/	-20%[10.9 µM]	/
CCC(=O)N1c2ccccc2CC1C(=O)NCc1ccc(N(C)C)cc1 (stereo unspecified)	4%	/	10%	/	-4%[10.9 µM]	/
COc1ccc(-c2nc(Cn3c(SCc4cccc(F)c4)nc4ccncc43)c(C)o2)cc1OC	-10%	-2%	-14%	0%	-23%	0%
CCOC(=O)c1ccccc1NC(=O)N1CCC(CN2CCOCC2)CC1	/	/	-16%	/	/	/
O=C(Nc1ccc(-c2noc(CCc3ccccc3)n2)cc1)c1ccco1	10µM*	-4%	?	1%	-61%	-2%
O=c1cc(-c2cccc(O)c2O)oc2ccccc12	10µM*	1%	?	/	-62%	2%[9.22 µM]
Cc1csc(C(C#N)C(=O)c2cc3ccccc3o2)n1 (stereo unspecified)	5µM*	1%	5µM*	0%[57.5 µM]	-59%	-1%
CC(C)c1ccc2c(c1)CC[C@@H]1[C@@](C)(CN)CCC[C@@]21C	/	-1%	/	/	/	12%[9.22 µM]
CCOC(=O)c1ccc(NS(=O)(=O)c2ccc3[nH]c4c(c3c2)CCCCC4)cc1	16µM*	/	?	/	-13%[10.9 µM]	/
CCCN(CCC)CCNC(=O)c1cc2c(-c3ccc(Cl)cc3)nn(C)c2s1	13µM*	/	-24%	/	-14%[10.9 µM]	/
COc1ccc(-c2ccc(-c3nnn(CC(=O)N4CCOCC4)n3)cc2)cc1	?	-2%	2.5µM*	0%[57.5 µM]	-7%	3%
O=C(Nc1ccccc1C(F)(F)F)c1noc2c1CCCCC2	13µM*	/	13µM*	/	-9%[10.9 µM]	/
N#C/C(=C/c1ccc(N2CCCCCC2)o1)c1ccc(F)cc1	121%	0%	4%	?	-34%	3.2µM*
Cc1ccc(SCC(=O)Nc2ccc3oc(-c4cccc(C)c4)nc3c2)cc1	-11%	/	-14%	/	-13%[10.9 µM]	/
Oc1c(C(Nc2ccccn2)c2ccccc2F)ccc2cccnc12 (stereo unspecified)	10µM*	/	4%	/	-13%[10.9 µM]	/
O=C(Nc1ccccc1C(F)(F)F)c1ccc2oc(=O)c(S(=O)(=O)c3ccc(F)cc3)cc2c1	13µM*	/	10µM*	/	-6%[10.9 µM]	/
CCOC(=O)c1ccccc1NC(=O)N1CCCN(S(=O)(=O)c2ccc3c(ccn3CC)c2)CC1	-25%	/	4%	/	-13%[10.9 µM]	/
Cc1ccc2nc(-c3ccc(C)c(NC(=O)CSc4ccc(Cl)cc4)c3)oc2c1	-20%	/	-19%	/	9%[10.9 µM]	/
COc1ccc(-n2ncc3c(N4CCCCC4)ncnc32)cc1	3.2µM*	/	2.5µM*	/	/	/
O=C(CCCn1c(=O)c2cccn2c2ccccc21)NCCc1ccc(Cl)cc1	13µM*	/	10µM*	/	-22%[10.9 µM]	/
O=C(Nc1ccc(F)cc1F)c1ccc2c(O)c(S(=O)(=O)c3ccc(Cl)cc3)c(=O)[nH]c2c1	-5%	/	1%	/	-9%[10.9 µM]	/
CCCn1c(-c2ccc(OC)cc2)nc2ccccc21	-12%	-20%	-24%	-2%	-15%	-3%
Cc1ccc(Cn2c(C(=O)O)c(CNCc3ccc(OC(C)C)cc3)c3ccc(C)cc32)cc1	16µM*	/	-7%	/	-14%[10.9 µM]	/
Cc1ccc(Nc2c(-c3ccccn3)nc3ccc(Br)cn23)cc1	17%	/	-7%	/	-6%[10.9 µM]	/
SMILES	p53ts 39C kill	Ub-GFP proteasome	p53ts 32C kill	HBB splicing	Peg3 imprint	GFP derepression
CC(C)c1nnc(NC(=O)c2nc(S(=O)(=O)Cc3ccccc3)ncc2Cl)s1	6.3µM*	/	20µM*	/	-31%[10.9 µM]	/
CCOc1cccc(-c2nc3ccccc3c(=O)o2)c1	10µM*	/	10µM*	/	-29%[10.9 µM]	/
CCc1nnc(NC(=O)c2ccc(S(=O)(=O)N(CC(C)C)CC(C)C)cc2)o1	13µM*	-5%	-3%	-1%	-21%	4%
O=C(Cn1ccn(-c2cccc(Cl)c2)c(=O)c1=O)c1ccc(F)cc1	-24%	/	4%	/	-9%[10.9 µM]	/
O=C(Nc1ccc(N2CCCC2=O)cc1)c1cccc(F)c1	?	-2%	?	0%	-86%	-1%
CCCN(CCC)CCCNC(=O)c1cnn(-c2ccc(F)cc2)c1-n1cccc1	-15%	/	-10%	/	-14%[10.9 µM]	/
CNC(=O)C1CCN(Cc2cc3ccccc3n2Cc2cccc(C)c2)CC1	-9%	/	2%	/	-18%[10.9 µM]	/
CCN(CC)C(=O)c1sc2c(c1C)c(=O)n(-c1ccc(C)c(C)c1)c(=O)n2CC(=O)Nc1ccc(OC)cc1OC	-9%	/	18%	/	-12%[10.9 µM]	/
Cc1cccc(NC(=O)C(NS(=O)(=O)c2cccc3nsnc23)c2ccccc2)c1C (stereo unspecified)	15%	/	4%	/	16%[10.9 µM]	/
CCc1ccc(S(=O)(=O)c2cnc3ccc(OC)cc3c2N2CCCC(C)C2)cc1 (stereo unspecified)	-12%	/	6%	/	-11%[10.9 µM]	/
Cc1ccc(C(=O)Nc2ccc3c(c2)OCO3)cc1S(=O)(=O)N1CCCC1	-16%	6%	-14%	2%	-23%	-4%
Cc1cc(C(C)(C)CC(C)(C)C)ccc1OCCOCC[N+](C)(C)Cc1ccccc1	25µM*!	8%[20.5 µM]	25µM*!	-1%[20.6 µM]	-33%	2%[20.6 µM]
